The supplement of paper PMC10849652
Of roughly 7,900 targets only a part is listed; those with a hit were picked by preference. About 0.6% of all pairs of compound and target were hits.

Assays:
Experiment in all cases: log2 fold change, soluble protein after heating vs DMSO (PISA); higher = thermal stabilisation; K562 cells, 10 uM, 30 min; active = over 0.2 and 3.5 SD of the protein, either way, in both replicates (recomputed)
[1] = compound: CC1=C(C=C(C=C1)NC(=O)C2=CC(=CC=C2)C(C)(C)C#N)NC3=CC4=C(C=C3)N=CN(C4=O)C
In short: (§1)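 For each measurement, 10 μM compound was applied for 30 min to K562 cells at 2×10^6 cells/mL. Aliquots were heated for 3 min across 48°C-58°C, pooled, and extracted in PBS with 0.5% NP-40 at 4°C; the supernatant after 21,000xg for 90 min was soluble protein. This was quantified by TMTpro 16plex LC-MS/MS with channel sums equalised, and thermal stability was reported relative to control samples from duplicates, on a log2 fold-change scale.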

[2] = compound: CC1=C(C=C(C=C1)NC(=O)C2=CC(=CC=C2)N(C)C)NC(=O)C3=CC=C(C=C3)O
In short: as §1

[3] = compound: CC1=CC=C(C=C1)SC2=C3C=C(SC3=CN=C2)C(=O)N
In short: as §1

[4] = compound: CC1=NC(=CC=C1)C2=C(N=C(N2)C(C)(C)C)C3=CC4=NC=CN=C4C=C3
In short: as §1

[5] = compound: CCCCN(Cc1ccc(C(=O)NO)cc1)C(=O)Nc1ccccc1 [Nexturastat A]
In short: as §1

[6] = compound: CCCS(=O)(=O)Nc1ccc(F)c(C(=O)c2c[nH]c3ncc(-c4ccc(Cl)cc4)cc23)c1F [vemurafenib]
In short: as §1

[7] = compound: CCCS(=O)(=O)Nc1ccc(F)c(C(=O)c2c[nH]c3ncc(Cl)cc23)c1F
In short: as §1

[8] = compound: CCCc1cc(C)[nH]c(=O)c1CNC(=O)c1cc(-c2ccnc(N3CCN(C)CC3)c2)cc2c1cnn2C(C)C
In short: as §1

[9] = compound: CCN(CC)Cc1ccc2cc(COC(=O)Nc3ccc(C(=O)NO)cc3)ccc2c1 [givinostat]
In short: as §1

[10] = compound: CCN(CCCOc1ccc2c(Nc3cc(CC(=O)Nc4cccc(F)c4)[nH]n3)ncnc2c1)CCOP(=O)(O)O [barasertib]
In short: as §1

[11] = compound: CC[C@@H]1C(=O)N(C)c2cnc(Nc3ccc(C(=O)NC4CCN(C)CC4)cc3OC)nc2N1C1CCCC1
In short: as §1

[12] = compound: CC[C@@H]1C(=O)N(C)c2cnc(Nc3ccc(C(=O)N[C@H]4CC[C@H](N5CCN(CC6CC6)CC5)CC4)cc3OC)nc2N1C(C)C [volasertib]
In short: as §1

[13] = compound: CC[C@H](C)N1C=C(C2=C(C=C(C=C21)C3=CN=C(C=C3)N4CCNCC4)C(=O)NCC5=C(C=C(NC5=O)C)C)C
In short: as §1

[14] = compound: CC[C@H](C)[C@@H](C(=O)N[C@@H]([C@@H](C)O)C(=O)N[C@@H](CC(C)C)C(=O)[C@]1(CO1)C)NC(=O)[C@H]([C@@H](C)CC)N(C)C(=O)C [epoxomicin]
In short: as §1

[15] = compound: CCn1c(C(=O)N(C2CC2)C2CC2)cc2c3c(ncn3C)c(Nc3cc(C)n(C)n3)nc21
In short: as §1

[16] = compound: CCn1cc(-c2ccnc3[nH]c(-c4cccc(CN(C)C)c4)cc23)c(-c2ccc(NC(=O)N(C)C)cc2)n1
In short: as §1

[17] = compound: CN(C)CC(=O)Nc1ccc2[nH]c(=O)c3ccccc3c2c1
In short: as §1

[18] = compound: CN(CCOC1=CC=C(C=C1)C[C@H]2C(=O)NC(=O)S2)C3=CC=CC=N3 (racemic) [rosiglitazone]
In short: as §1

[19] = compound: CN1C2=C(C3=C1C(=O)N(N=C3)CC4=CC(=CC=C4)N)SC(=C2)S(=O)C
In short: as §1

[20] = compound: CN1CCC(CNc2ccc3ncc(-c4cccc(OC(F)(F)F)c4)n3n2)CC1
In short: as §1

Measured: log2 fold change

CYP51A1 (UniProt Q16850)
Chain of UniProt Q16850 (Q16850 whole entry, looked up): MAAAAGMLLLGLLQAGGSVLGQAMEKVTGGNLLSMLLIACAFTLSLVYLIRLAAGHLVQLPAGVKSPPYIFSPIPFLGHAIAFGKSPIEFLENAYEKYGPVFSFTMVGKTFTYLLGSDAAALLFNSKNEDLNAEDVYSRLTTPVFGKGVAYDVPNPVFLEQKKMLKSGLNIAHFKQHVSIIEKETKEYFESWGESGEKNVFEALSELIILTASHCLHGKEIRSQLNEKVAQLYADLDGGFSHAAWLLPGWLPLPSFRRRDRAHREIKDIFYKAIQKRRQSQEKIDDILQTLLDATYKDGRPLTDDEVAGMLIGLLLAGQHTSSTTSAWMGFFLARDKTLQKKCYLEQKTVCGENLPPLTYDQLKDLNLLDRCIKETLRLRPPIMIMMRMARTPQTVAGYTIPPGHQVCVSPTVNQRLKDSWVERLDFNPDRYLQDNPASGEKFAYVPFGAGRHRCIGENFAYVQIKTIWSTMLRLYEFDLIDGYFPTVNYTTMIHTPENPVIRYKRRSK
inactive: [1] 0.063 | [2] -0.036 | [3] -0.098 | [4] -0.133 | [5] 0.024 | [6] 0.029 | [7] -0.015 | [8] 0.07 | [9] 0.007 | [10] 0.01 | [11] 0.019 | [12] 0.132 | [13] 0.052 | [14] -0.061 | [15] 0.058 | [16] 0.015 | [17] 0.015 | [18] -0.056 | [19] 0.072
active: [20] -0.331

FAM122A (UniProt Q96E09)
Chain of UniProt Q96E09 (Q96E09 whole entry, looked up): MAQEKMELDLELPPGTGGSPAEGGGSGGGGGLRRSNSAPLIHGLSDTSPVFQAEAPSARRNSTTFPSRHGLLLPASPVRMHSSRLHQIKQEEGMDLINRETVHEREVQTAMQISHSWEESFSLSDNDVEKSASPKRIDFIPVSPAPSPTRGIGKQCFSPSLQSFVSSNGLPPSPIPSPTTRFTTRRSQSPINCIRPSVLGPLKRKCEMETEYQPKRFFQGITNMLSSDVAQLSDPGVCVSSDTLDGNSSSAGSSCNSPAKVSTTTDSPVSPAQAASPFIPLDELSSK
active: [16] -0.426 | [20] -0.699
inactive: [1] -0.01 | [2] -0.005 | [3] 0.045 | [4] -0.006 | [5] 0.107 | [6] -0.017 | [7] 0.095 | [8] 0.026 | [9] 0.064 | [10] -0.016 | [11] -0.042 | [12] -0.054 | [13] 0.006 | [14] -0.141 | [15] -0.029 | [17] -0.043 | [18] 0.064 | [19] -0.081

EOGT (UniProt Q5NDL2)
Chain of UniProt Q5NDL2 (Q5NDL2 whole entry, looked up): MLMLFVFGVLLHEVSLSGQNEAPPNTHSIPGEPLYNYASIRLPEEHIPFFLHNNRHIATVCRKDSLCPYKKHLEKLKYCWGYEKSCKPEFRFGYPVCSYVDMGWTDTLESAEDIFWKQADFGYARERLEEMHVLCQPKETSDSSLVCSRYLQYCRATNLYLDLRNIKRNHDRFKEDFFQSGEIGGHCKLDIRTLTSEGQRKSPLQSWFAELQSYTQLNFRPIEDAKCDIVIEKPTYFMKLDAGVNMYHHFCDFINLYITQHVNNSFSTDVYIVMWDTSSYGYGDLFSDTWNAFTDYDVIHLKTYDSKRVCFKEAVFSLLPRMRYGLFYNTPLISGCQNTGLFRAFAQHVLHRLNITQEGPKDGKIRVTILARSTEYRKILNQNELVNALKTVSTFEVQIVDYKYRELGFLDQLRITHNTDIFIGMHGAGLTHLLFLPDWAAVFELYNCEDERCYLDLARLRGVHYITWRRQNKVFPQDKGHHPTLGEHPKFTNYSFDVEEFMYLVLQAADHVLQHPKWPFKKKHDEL
inactive: [1] -0.043 | [2] -0.073 | [3] -0.088 | [4] -0.052 | [5] 0.033 | [6] -0.05 | [7] -0.098 | [8] -0.043 | [9] 0.02 | [10] -0.026 | [11] -0.004 | [12] 0.013 | [13] -0.037 | [14] 0.05 | [15] -0.007 | [16] 0.001 | [17] 0 | [18] 0.022 | [19] 0.021 | [20] 0.062

ECH1 (UniProt Q13011)
Chain of UniProt Q13011 (Q13011 whole entry, looked up): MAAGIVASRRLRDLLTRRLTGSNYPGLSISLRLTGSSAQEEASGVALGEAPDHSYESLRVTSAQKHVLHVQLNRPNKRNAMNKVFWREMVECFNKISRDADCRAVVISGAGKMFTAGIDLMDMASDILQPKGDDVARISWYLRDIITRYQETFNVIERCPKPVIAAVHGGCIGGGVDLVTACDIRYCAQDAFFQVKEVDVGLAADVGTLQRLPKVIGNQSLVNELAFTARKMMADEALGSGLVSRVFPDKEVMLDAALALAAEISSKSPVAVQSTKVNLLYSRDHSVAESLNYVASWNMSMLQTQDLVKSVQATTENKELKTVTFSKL
active: [20] 0.694
inactive: [1] 0.005 | [2] -0.027 | [3] 0.044 | [4] 0.014 | [5] -0.032 | [6] 0.012 | [7] -0.003 | [8] -0.065 | [9] 0.129 | [10] 0.035 | [11] 0.019 | [12] 0.276 | [13] 0.024 | [14] 0.036 | [15] -0.032 | [16] -0.021 | [17] 0.023 | [18] 0.052 | [19] -0.041

DMAC1 (UniProt Q96GE9)
Chain of UniProt Q96GE9 (Q96GE9 whole entry, looked up): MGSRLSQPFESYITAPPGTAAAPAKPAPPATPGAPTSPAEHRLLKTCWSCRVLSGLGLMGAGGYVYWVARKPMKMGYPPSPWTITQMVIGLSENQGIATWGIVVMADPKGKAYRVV
inactive: [1] -0.173 | [2] 0.041 | [3] 0.116 | [4] 0.005 | [5] -0.071 | [6] -0.18 | [7] -0.035 | [8] -0.04 | [9] -0.179 | [10] 0.074 | [11] 0.269 | [12] 0.016 | [13] -0.038 | [14] -0.084 | [15] 0.057 | [16] -0.041 | [17] 0.001 | [18] -0.025 | [19] -0.007 | [20] 0.015

DYRK1A isoform 2 (UniProt Q13627)
inactive: [1] -0.025 | [2] 0.061 | [3] 0.003 | [4] -0.005 | [5] -0.032 | [6] -0.021 | [7] -0.024 | [8] -0.019 | [9] 0.038 | [10] 0.004 | [11] 0.015 | [12] -0.005 | [13] 0.104 | [14] 0.048 | [15] -0.012 | [16] -0.05 | [17] 0.014 | [18] 0.036 | [19] -0.024 | [20] -0.086

DMXL1 (UniProt Q9Y485)
active: [20] -0.276
inactive: [1] -0.075 | [2] -0.004 | [3] 0.025 | [4] 0.017 | [5] 0.044 | [6] 0.008 | [7] 0.032 | [8] 0.043 | [9] 0.076 | [10] 0.068 | [11] -0.119 | [12] -0.241 | [13] 0.029 | [14] 0.026 | [15] -0.044 | [16] 0.072 | [17] 0.012 | [18] -0.032 | [19] 0.01

CTSL (UniProt P07711)
Chain of UniProt P07711 (P07711 whole entry, looked up): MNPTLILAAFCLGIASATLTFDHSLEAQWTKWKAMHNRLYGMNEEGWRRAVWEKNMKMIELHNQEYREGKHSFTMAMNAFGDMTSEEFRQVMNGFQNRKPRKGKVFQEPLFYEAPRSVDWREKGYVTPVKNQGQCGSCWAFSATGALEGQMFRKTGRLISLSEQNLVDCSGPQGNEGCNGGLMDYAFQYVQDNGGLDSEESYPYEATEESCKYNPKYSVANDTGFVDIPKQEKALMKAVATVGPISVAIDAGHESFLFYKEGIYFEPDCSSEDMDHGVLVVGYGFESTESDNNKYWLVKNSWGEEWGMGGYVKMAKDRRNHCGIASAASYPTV
inactive: [1] -0.083 | [2] 0.014 | [3] -0.049 | [4] 0.013 | [5] 0.085 | [6] -0.023 | [7] -0.05 | [8] 0.033 | [9] 0.121 | [10] 0.092 | [11] -0.124 | [12] -0.247 | [13] -0.045 | [14] 0.017 | [15] 0.014 | [16] 0.196 | [17] -0.074 | [18] -0.037 | [19] 0.019 | [20] -0.306

EVC2 (UniProt Q86UK5)
inactive: [1] -0.263 | [2] -0.146 | [3] -0.006 | [4] -0.018 | [5] 0.046 | [6] -0.073 | [7] -0.054 | [8] 0.16 | [9] 0.06 | [10] -0.064 | [11] -0.133 | [12] -0.003 | [13] 0.078 | [14] 0.097 | [15] -0.038 | [16] -0.037 | [17] -0.087 | [18] 0.128 | [19] 0.034 | [20] -0.293

DUS3L (UniProt Q96G46)
Chain of UniProt Q96G46 (Q96G46 whole entry, looked up): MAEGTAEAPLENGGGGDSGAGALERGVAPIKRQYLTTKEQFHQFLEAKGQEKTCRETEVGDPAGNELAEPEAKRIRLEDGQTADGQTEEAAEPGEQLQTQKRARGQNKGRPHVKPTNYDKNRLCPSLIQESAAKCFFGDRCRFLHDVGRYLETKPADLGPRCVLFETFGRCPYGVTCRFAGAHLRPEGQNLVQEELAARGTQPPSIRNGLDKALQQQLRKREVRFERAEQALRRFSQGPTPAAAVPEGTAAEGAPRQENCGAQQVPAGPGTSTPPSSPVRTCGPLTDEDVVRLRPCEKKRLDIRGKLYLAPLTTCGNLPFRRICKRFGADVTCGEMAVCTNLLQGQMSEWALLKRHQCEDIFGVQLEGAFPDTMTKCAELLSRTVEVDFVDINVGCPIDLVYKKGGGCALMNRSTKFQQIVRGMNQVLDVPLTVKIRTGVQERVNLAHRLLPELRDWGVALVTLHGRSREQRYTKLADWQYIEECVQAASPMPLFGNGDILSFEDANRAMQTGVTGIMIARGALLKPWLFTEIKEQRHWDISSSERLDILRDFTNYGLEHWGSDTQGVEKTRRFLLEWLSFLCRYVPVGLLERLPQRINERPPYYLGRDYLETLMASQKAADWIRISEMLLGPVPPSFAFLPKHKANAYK
inactive: [1] 0.064 | [2] -0.015 | [3] -0.01 | [4] 0.017 | [5] -0.023 | [6] 0.042 | [7] 0.031 | [8] 0.036 | [9] -0.004 | [10] 0.021 | [11] -0.162 | [13] 0.017 | [14] 0.087 | [15] 0.004 | [16] 0.02 | [17] 0.028 | [18] 0.007 | [19] 0.021 | [20] -0.04
active: [12] -0.331

EGLN1 (UniProt Q9GZT9)
Chain of UniProt Q9GZT9 (Q9GZT9 whole entry, looked up): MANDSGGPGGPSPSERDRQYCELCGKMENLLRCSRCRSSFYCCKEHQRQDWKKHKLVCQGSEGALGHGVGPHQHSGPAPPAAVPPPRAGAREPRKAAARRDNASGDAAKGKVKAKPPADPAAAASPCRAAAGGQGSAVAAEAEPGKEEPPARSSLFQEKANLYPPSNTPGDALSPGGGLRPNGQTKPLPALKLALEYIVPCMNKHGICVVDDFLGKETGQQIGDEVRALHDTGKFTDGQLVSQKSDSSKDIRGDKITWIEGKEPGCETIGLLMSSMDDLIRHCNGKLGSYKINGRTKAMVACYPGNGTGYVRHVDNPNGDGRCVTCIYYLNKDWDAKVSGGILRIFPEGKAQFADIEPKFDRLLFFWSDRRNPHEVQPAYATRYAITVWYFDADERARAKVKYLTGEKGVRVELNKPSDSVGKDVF
inactive: [1] -0.14 | [2] 0.009 | [3] -0.013 | [4] 0.048 | [5] -0.096 | [6] -0.007 | [7] 0.006 | [8] 0.017 | [9] -0.191 | [10] 0.066 | [11] 0.117 | [12] -0.001 | [13] 0.048 | [14] 0.078 | [15] -0.011 | [16] -0.004 | [17] 0.007 | [18] 0.035 | [19] -0.006 | [20] -0.052

ERCC2 (UniProt P18074)
inactive: [1] -0.024 | [2] 0.014 | [3] -0.005 | [4] -0.038 | [5] 0.035 | [6] 0.166 | [7] 0.036 | [8] 0.021 | [9] 0.095 | [10] -0.007 | [11] -0.015 | [12] -0.258 | [13] 0.043 | [15] 0.003 | [16] -0.076 | [17] -0.019 | [18] 0.007 | [19] 0.013 | [20] -0.153
active: [14] 0.326

DDX5 (UniProt P17844)
Chain of UniProt P17844 (P17844 whole entry, looked up): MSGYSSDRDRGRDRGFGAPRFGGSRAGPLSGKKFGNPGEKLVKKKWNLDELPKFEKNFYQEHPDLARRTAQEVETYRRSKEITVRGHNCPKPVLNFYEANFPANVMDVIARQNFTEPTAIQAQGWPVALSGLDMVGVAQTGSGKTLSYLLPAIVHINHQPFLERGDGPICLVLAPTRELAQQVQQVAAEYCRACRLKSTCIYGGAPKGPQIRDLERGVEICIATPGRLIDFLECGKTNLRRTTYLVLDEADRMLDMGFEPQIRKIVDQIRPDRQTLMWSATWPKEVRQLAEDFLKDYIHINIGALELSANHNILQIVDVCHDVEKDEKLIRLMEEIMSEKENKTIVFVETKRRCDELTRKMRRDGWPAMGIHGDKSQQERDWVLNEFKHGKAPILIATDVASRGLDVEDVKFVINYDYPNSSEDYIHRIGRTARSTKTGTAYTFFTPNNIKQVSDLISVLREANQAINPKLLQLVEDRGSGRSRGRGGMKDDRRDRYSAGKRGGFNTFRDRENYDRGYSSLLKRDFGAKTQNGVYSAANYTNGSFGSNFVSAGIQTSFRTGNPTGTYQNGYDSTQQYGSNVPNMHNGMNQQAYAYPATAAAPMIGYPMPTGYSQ
active: [11] -0.426 | [12] -0.589
inactive: [1] 0.136 | [2] -0.131 | [3] 0.036 | [4] 0.112 | [5] 0.033 | [6] 0.142 | [7] 0.174 | [8] 0.036 | [9] 0.178 | [10] 0.122 | [13] 0.103 | [14] 0.149 | [15] -0.115 | [16] -0.083 | [17] 0.101 | [18] 0.066 | [19] 0.018 | [20] 0.019

CUX1 isoform 2 (UniProt Q13948)
Chain of UniProt Q13948 (Q13948 whole entry, looked up): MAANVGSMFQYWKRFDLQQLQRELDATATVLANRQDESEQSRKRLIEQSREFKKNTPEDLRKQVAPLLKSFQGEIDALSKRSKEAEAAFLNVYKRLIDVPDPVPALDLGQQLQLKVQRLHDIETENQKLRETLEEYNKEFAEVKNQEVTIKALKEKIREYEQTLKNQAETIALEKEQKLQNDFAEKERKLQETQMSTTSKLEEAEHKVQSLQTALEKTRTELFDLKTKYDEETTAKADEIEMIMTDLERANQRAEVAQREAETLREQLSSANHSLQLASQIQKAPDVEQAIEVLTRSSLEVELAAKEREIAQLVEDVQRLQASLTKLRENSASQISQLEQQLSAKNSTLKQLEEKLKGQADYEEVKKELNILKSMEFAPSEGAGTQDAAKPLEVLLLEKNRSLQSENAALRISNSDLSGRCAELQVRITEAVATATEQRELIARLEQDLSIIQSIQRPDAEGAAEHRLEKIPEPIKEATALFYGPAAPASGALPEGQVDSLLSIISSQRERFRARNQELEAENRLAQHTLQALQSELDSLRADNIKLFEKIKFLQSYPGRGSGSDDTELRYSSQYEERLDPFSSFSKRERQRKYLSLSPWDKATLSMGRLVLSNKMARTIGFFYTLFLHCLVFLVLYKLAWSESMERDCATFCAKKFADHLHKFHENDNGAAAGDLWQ
inactive: [1] -0.07 | [2] 0.007 | [3] -0.003 | [4] -0.031 | [5] 0.051 | [6] 0.074 | [7] 0.077 | [8] -0.011 | [9] -0.049 | [10] 0.038 | [11] -0.055 | [12] -0.188 | [13] 0 | [14] -0.002 | [15] -0.112 | [16] 0.043 | [17] 0.317 | [18] 0.033 | [19] 0.016 | [20] 0.055

ERLIN2 (UniProt O94905)
Chain of UniProt O94905 (O94905 whole entry, looked up): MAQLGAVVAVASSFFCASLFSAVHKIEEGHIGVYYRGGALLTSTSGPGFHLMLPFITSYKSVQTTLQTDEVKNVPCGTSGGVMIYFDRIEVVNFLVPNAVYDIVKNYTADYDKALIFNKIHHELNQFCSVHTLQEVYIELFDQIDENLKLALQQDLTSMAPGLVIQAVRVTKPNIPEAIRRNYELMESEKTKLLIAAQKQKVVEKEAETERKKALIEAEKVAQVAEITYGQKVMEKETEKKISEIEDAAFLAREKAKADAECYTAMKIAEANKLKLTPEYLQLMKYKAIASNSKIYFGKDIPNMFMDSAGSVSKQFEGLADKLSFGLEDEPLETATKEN
inactive: [1] -0.045 | [2] -0.024 | [3] 0.009 | [4] -0.037 | [5] 0.104 | [6] -0.062 | [7] 0.008 | [8] 0.12 | [9] 0.038 | [10] -0.003 | [11] 0.06 | [12] -0.057 | [13] 0.054 | [14] -0.034 | [15] -0.031 | [16] 0.01 | [17] -0.051 | [18] -0.01 | [19] 0.096 | [20] 0.008
